Several values for one entry are separate records, joined by “and”; a condition that tells them apart may be missing. Identical values can stand only once. Results filed as inconclusive are left out. Where a call stands in place of a potency, no number is given. Activity calls are given as the source filed them. Unless noted, calls follow the shape of the dose curve; as a rule, active = well fitted curve in the direction sought with a large enough effect; inconclusive = small, poorly fitted or top-dose-only effect, or another doubt; inactive = no such curve, though single readings can be large; an effect the other way counts as inactive or inconclusive.
What was measured:
[1] = qHTS Assay for Lipid Storage Modulators (AID 1519; calls by dose curve); conditions: Drosophila S3 cells, BODIPY lipid droplet/cell ratio, laser cytometry, cells loaded with oleic acid
How it was run: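 Cells seeded at 5,000 per well were treated with compounds over a concentration series and loaded with oleic acid (400 uM, as added). Lipid droplet fluorescence (488 nm excitation, 500-530 nm channel) was read by laser-scanning cytometry and normalized to 20 uM Triacsin C.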

[2] = biological target: DNA repair nuclease/redox regulator APEX1 (Homo sapiens) (UniProt P27695); assay: qHTS Validation Assay for Inhibitors of the Human Apurinic/apyrimidinic Endonuclease 1 (APE1) (AID 1705; also: potency is read from the fitted curve at half-maximal effect;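 as to activity change, negative = inhibition: TAMRA fluorescence gain over two minutes as APE1 cuts a quenched THF abasic duplex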)
How it was run: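 Substrate: 50 nM final fluorophore/quencher THF-abasic duplex. Enzyme preincubated with compounds 15 min, RT. Progress derived from fluorescence difference, third minus first kinetic read.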

[3] = Counterscreen for APE1 Inhibitors: Fluorescent Dye Displacement Validation Assay (AID 1707); also: potency is read from the fitted curve at half-maximal effect
How it was run: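 Signal: ThO fluorescence (ex 480 nm/em 540 nm) on binding 50 nM dsDNA; displacement by test compound reduces it. Conditions: 250 nM dye, 50 mM Tris-HCl pH7.5, 2 mM MgCl2, 50mM NaCl, 0.01% Tween-20.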

[4] = biological target: Endonuclease 4 (Escherichia coli (strain K12)) (UniProt P0A6C1); assay: Counterscreen for APE1 Inhibitors: qHTS Validation Assay for Inhibitors of Endonuclease IV (AID 1708)
How it was run: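 Conditions: 2 nM enzyme, 50 nM TAMRA/BHQ-2 substrate, pH 7.5 Tris buffer with 2 mM MgCl2, RT. Compound preincubation 15 min; readout three fluorescence reads 60 s apart, third-minus-first.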

[5] = qHTS for differential inhibitors of proliferation of Plasmodium falciparum line 7G8 (AID 1815);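 also: parasite growth measured after three days of incubation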; also: potency is read from the fitted curve at half-maximal effect
[6] = qHTS for differential inhibitors of proliferation of Plasmodium falciparum line GB4 (AID 1816); conditions: Potency: Plasmodium falciparum GB4 proliferation inhibition;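 also: parasite growth measured after 72 h incubation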; also: potency is read from the fitted curve at half-maximal effect
[7] = qHTS for differential inhibitors of proliferation of Plasmodium falciparum line 3D7 (AID 1876); also: potency is read from the fitted curve at half-maximal effect
[8] = qHTS for differential inhibitors of proliferation of Plasmodium falciparum line D10 (AID 1877);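 also: parasites grown with compound for 72 h before DNA staining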; also: potency is read from the fitted curve at half-maximal effect
[9] = qHTS for differential inhibitors of proliferation of Plasmodium falciparum line Dd2 (AID 1882); conditions: Potency: Plasmodium falciparum Dd2 proliferation inhibition; also: nearly all actives have a fitted effect of over 65% in size; also: potency is read from the fitted curve at half-maximal effect
How it was run: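 SYBR Green DNA fluorescence (ex 485, em 535 nm) after overnight lysis quantifies parasite growth; compound exposure lasted 72 h at 37 C on infected red cells at 2.5% hematocrit, 0.3% parasitemia (final). Artemisinin 0.29 uM and vehicle wells define normalization.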

[10] = measured here: cell count channel max response
[11] = measured here: lipid channel max response

Chain of DNA repair nuclease/redox regulator APEX1 (Homo sapiens) (P27695 whole entry, looked up): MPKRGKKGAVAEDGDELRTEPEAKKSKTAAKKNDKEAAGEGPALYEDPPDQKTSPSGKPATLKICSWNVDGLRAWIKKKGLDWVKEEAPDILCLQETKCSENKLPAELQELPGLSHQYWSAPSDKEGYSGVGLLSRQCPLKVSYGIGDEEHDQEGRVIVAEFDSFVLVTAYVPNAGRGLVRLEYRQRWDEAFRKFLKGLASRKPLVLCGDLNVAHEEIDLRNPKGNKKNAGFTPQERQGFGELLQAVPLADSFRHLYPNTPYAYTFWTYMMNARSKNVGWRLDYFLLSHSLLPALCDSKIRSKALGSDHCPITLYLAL

Row | SMILES | activity change, negative = inhibition ([1]; at 57.5 µM (top of the series)) | max response [1, 10] | max response [1, 11] | Potency [2] | Potency [3] | activity change, negative = inhibition ([1]; at 25.7 µM (top of the series)) | Potency [4] | Potency [5] | Potency [6] | Potency [7] | Potency [8] | Potency [9]
1 | O=c1[nH]cc(F)c(=O)[nH]1 | 6.92% (inactive) and -0.382% (inactive) | 3.09% and 58.9% | 12.8% and 58.3% | inactive | inactive | – | – | – | – | – | – | –
2 | CCC1(c2ccccc2)C(=O)NCNC1=O | 0.988% (inactive) and 9.51% (inactive) | 4.93% and -20.9% and 16.1% | 2.59% and -19% and 28.8% | – | inactive | -1.4% (inactive) | inactive | inactive | inactive | inactive | inactive | inactive
3 | COc1cc2nc(N3CCN(C(=O)C4COc5ccccc5O4)CC3)nc(N)c2cc1OC (configuration not stated) | – | – | – | inactive | inactive | – | inactive | 2.24 µM (active) | 3.16 µM (active) | 2.82 µM (active) | 2.51 µM (active) | 11.2 µM (active)
4 | CCCNCC(O)COc1ccccc1C(=O)CCc1ccccc1 (configuration not stated) | 6.61% (inactive) and -1.46% (inactive) | 8.1% and 22.1% | 14% and 22.1% | inactive | inactive | – | – | – | 0.355 µM (active) | 0.891 µM (active) | 2.24 µM (active) | 1 µM (active)
5 | CN(C)C(=O)C(CCN1CCC(O)(c2ccc(Cl)cc2)CC1)(c1ccccc1)c1ccccc1 | – | – | – | inactive | inactive | – | – | – | – | – | – | –
6 | CCCCc1oc2ccccc2c1C(=O)c1cc(I)c(OCCN(CC)CC)c(I)c1 | -1.96% (inactive) | 0.489% | 1.02% | inactive | inactive | – | – | 2.82 µM (active) | 2.51 µM (active) | 2.82 µM (active) | 7.08 µM (active) | 6.31 µM (active)
7 | Cn1ccc2cc3c(cc21)CCN3C(=O)Nc1cccnc1 | – | – | – | inactive | inactive | – | inactive | 10 µM (active) | 11.2 µM (active) | – | – | –
8 | O=c1c(O)c(-c2ccc(O)c(O)c2)oc2cc(O)cc(O)c12 | – | – | – | – | – | – | inactive | – | – | – | – | –
9 | CC(C)C(=O)Nc1ccc([N+](=O)[O-])c(C(F)(F)F)c1 | – | – | – | inactive | inactive | – | – | – | – | – | – | inactive
10 | CC12CC3CC(C)(C1)CC(N)(C3)C2 | 7.67% (inactive) and 1.43% (inactive) | 15.3% and 15.6% | 26.5% and 20.5% | inactive | – | – | inactive | 11.2 µM (active) | 0.891 µM (active) | – | inactive | 5.62 µM (active)
11 | CN1CCN2c3ccccc3Cc3ccccc3C2C1 (configuration not stated) | 3.41% (inactive) | 10.1% | 10.4% | inactive | inactive | – | inactive | 10 µM (active) | 12.6 µM (active) | – | – | 7.08 µM (active)
12 | CC(C)NCC(O)COc1ccc(CCOCC2CC2)cc1 (configuration not stated) | -2.88% (inactive) | -16.9% | -20.2% | inactive | inactive | – | inactive | 10 µM (active) | – | inactive | inactive | inactive
13 | Cc1cc(C(C)(C)C)cc(C)c1CC1=NCCN1 | – | – | – | inactive | inactive | – | – | – | – | – | – | –
14 | C[C@](N)(Cc1ccc(O)c(O)c1)C(=O)O | 1.88% (inactive) | 48.1% | 42% | 7.94 µM (active) | inactive | – | inactive | inactive | – | inactive | inactive | inactive
15 | CN(Cc1cnc2nc(N)nc(N)c2n1)c1ccc(C(=O)N[C@@H](CCC(=O)O)C(=O)O)cc1 | 0.2% (inactive) | -11.7% | -9.12% | 20 µM (active) | – | – | inactive | 0.126 µM (active) | 0.0398 µM (active) | 0.0708 µM (active) | 0.0398 µM (active) | 0.0794 µM (active)
16 | COc1cc2c(c(OC)c1OC)-c1ccc(OC)c(=O)cc1[C@@H](NC(C)=O)CC2 | – | – | – | inactive | inactive | – | – | – | – | – | – | –
17 | COc1cc2nc(N3CCN(C(=O)c4ccco4)CC3)nc(N)c2cc1OC | – | – | – | inactive | – | – | – | 7.94 µM (active) | 12.6 µM (active) | 8.91 µM (active) | 10 µM (active) | 7.94 µM (active)
18 | CN1C2CCC1CC(OC(=O)C(CO)c1ccccc1)C2 (configuration not stated) | – | – | – | inactive | inactive | – | – | – | – | inactive | inactive | –
19 | NC(=O)NO | 7.16% (inactive) | 21% | 26.4% | inactive | inactive | – | inactive | inactive | inactive | inactive | inactive | inactive
20 | CCOC(=O)c1ncn2c1CN(C)C(=O)c1cc(F)ccc1-2 | -0.292% (inactive) | 20.1% | 21.2% | inactive | inactive | – | – | inactive | inactive | inactive | inactive | inactive
21 | COc1ccc2[nH]cc(CCNC(C)=O)c2c1 | 11.3% (inactive) and -5.62% (inactive) and 7.48% (inactive) | – | – | inactive | inactive | 1.02% (inactive) | inactive | inactive | inactive | inactive | inactive | inactive
22 | CN1C(C(=O)Nc2ccccn2)=C(O)c2ccccc2S1(=O)=O | – | -1.41% | -3.03% | inactive | inactive | -1.27% (inactive) | inactive | – | – | inactive | inactive | inactive
23 | O=C(Nc1ccc([N+](=O)[O-])cc1Cl)c1cc(Cl)ccc1O | – | – | – | inactive | 3.98 µM (active) | – | – | 1 µM (active) | 0.708 µM (active) | 0.794 µM (active) | 1 µM (active) | 1.41 µM (active)
24 | Cc1ccccc1N1C(=O)c2cc(S(N)(=O)=O)c(Cl)cc2NC1C (configuration not stated) | 5.05% (inactive) and -0.764% (inactive) | 11.3% and 51.4% | 18.3% and 52% | inactive | inactive | – | – | – | inactive | inactive | inactive | inactive
25 | Cc1cn([C@H]2C=C[C@@H](CO)O2)c(=O)[nH]c1=O | 1.52% (inactive) | -10.8% | -8.91% | inactive | inactive | – | – | inactive | inactive | inactive | inactive | inactive
